Data reported in PubChem BioAssay.
Several values for one entry are separate records, joined by “and”; a condition that tells them apart may be missing. Equal entries are not always repeated. Unmarked numbers belong to inactive results. The rule behind the calls is not given here.

Test system: Botulinum neurotoxin type F light chain protease (Clostridium botulinum)
Test: Botulinum neurotoxin type F light chain protease inhibition, multiplex microsphere flow cytometry, validation set (AID 588459)
Conditions: multiplex microsphere protease substrate cleavage assay, at 10 µM, hits give high values

SMILES | inhibition
CCOc1cc2oc(=O)c3c(c2cc1Cl)CCC3 | 3%
O=C1CCCC(=O)C1=Cc1c[nH]c2ccccc12 | 3%
CN1CCC(=C2c3ccccc3CC(=O)c3sccc32)CC1 | 8%
O=C(N/N=C\c1cc([N+](=O)[O-])ccc1N1CCOCC1)c1ccccn1 | -0.1%
O=c1[nH]c(=O)n(C2CCCO2)cc1F (stereo not drawn) | -5.7%
CC(C)OC(=O)C1C(=O)CC(C)(O)C(C(=O)OC(C)C)C1c1cccc(O)c1 (stereo not drawn) | 3.9%
O=C(CN1C(=O)/C(=C/c2cccc(Br)c2)SC1=S)Nc1cccnc1 | 1.8%
COC(=O)c1cc(=O)c2ccc(OC)cc2o1 | -4.1%
O=C(OCC1OC2OC3(CCCCC3)OC2C2OC3(CCCCC3)OC12)c1ccccc1 (stereo not drawn) | -3.1%
CC(C)[C@H](NC(=O)[C@@H]1CSCN1C(=O)OC(C)(C)C)C(=O)NCC1CCC(C(=O)O)CC1 (stereo partly drawn) | -1.3%
Fc1ccc(C(c2ccc(F)cc2)N2CCN(C/C=C/c3ccccc3)CC2)cc1 | -5.9%
COc1ccc2c(c1)[nH]c1c(=O)n(Cc3ccccn3)cnc12 | 3.9%
COCc1cc(=O)[nH]c(/N=C(\N)Nc2ccc(Oc3ccccc3)cc2)n1 | 3.4%
O=C1CCCCCN1Cc1ccccc1 | -3.6%
Nc1nc(Cl)nc2c1ncn2[C@@H]1O[C@H](CO)[C@@H](O)[C@H]1O | 3.3%
COC(=O)c1cc(OC)c(OC)c(OC)c1[N+](=O)[O-] | 1.9%
COCCCC/C(=N\OCCN)c1ccc(C(F)(F)F)cc1 | -1.3%
O=C(O)c1ccc(C(=O)C(=O)c2ccccc2)cc1 | 1.6%
CC(=O)OCC(=O)[C@H]1CC[C@H]2[C@@H]3CC=C4C[C@@H](O)CC[C@]4(C)[C@H]3CC[C@]12C | -1.9%
COc1ccc(CNC(=O)C2CCN(C(=O)[C@@H](CC(C)C)NC(=O)OC(C)(C)C)CC2)cc1 | 1.1%

SMILES | inhibition
O=C(CS(=O)(=O)Cc1ccccc1)NCc1ccc2c(c1)OCO2 | 1.6%
CC(=O)OC(C)C[N+](C)(C)C (stereo not drawn) | 0.7%
O=C1CC[C@@H](CN(Cc2ccccc2)Cc2cn[nH]c2-c2cc3ccccc3o2)N1 | 3.7%
Cc1cn([C@H]2C[C@H](N=[N+]=[N-])[C@@H](CO)O2)c(=O)[nH]c1=O | 2.4%
S=C(NCCOCCOCCNC(=S)Nc1ccccc1)Nc1ccccc1 | 1.9%
C[N+]12CCC(CC1)C(OC(=O)C(O)(c1ccccc1)c1ccccc1)C2 (stereo not drawn) | 1%
CCOc1ccc(CC2CCC(=O)NC2=O)cc1 (stereo not drawn) | -3%
C[C@]12CC[C@@H]3c4cc(O)c(O)cc4CC[C@H]3[C@@H]1CC[C@@H]2O | -1%
CCN1CCn2c3c(c4cc(Cl)ccc42)CCCC31 (stereo not drawn) | 0.6%
COc1ccc(-c2c3c(=O)n(C)c(=O)n(C)c3cn2C2CCCCC2)cc1 | 1.1%
Cc1nonc1CN(C)C(=O)c1ccc(OC2CCN(C(=O)c3cccnc3)CC2)cc1 | 3.6%
COCCNC(=O)CSc1ccc(Cl)cc1 | 1.8%
NCCc1cnc[nH]1 | 0.7% and 3.1%
CC(C)CCC1(CCNC(C)c2cccs2)CCOC(C)(C)C1 (stereo not drawn) | -3.5%
COc1ccccc1C(O)c1nccn1C (stereo not drawn) | 1.9%
O=C(c1ccc(F)cc1)[C@@H]1[C@@H](C(=O)c2ccccc2)[C@@]2(C(=O)Nc3ccccc32)[C@H]2c3ccccc3C=CN12 | 4.8%
CC(C)(C)n1c(=O)[nH]c2c(c1=O)CCC2 | 1.8%
COc1ccc(-c2c[n+](CC(=O)OC3CC(C)CCC3C(C)C)c3n2CCC3)cc1 (stereo not drawn) | 0.9%
Cc1ccc(P(=O)(CSC(=N)N)c2ccc(C)cc2)cc1 | -1.3%

Molecular target: Botulinum neurotoxin type A (Clostridium botulinum) (UniProt P0DPI0)
Sequence (P0DPI0 whole entry, looked up): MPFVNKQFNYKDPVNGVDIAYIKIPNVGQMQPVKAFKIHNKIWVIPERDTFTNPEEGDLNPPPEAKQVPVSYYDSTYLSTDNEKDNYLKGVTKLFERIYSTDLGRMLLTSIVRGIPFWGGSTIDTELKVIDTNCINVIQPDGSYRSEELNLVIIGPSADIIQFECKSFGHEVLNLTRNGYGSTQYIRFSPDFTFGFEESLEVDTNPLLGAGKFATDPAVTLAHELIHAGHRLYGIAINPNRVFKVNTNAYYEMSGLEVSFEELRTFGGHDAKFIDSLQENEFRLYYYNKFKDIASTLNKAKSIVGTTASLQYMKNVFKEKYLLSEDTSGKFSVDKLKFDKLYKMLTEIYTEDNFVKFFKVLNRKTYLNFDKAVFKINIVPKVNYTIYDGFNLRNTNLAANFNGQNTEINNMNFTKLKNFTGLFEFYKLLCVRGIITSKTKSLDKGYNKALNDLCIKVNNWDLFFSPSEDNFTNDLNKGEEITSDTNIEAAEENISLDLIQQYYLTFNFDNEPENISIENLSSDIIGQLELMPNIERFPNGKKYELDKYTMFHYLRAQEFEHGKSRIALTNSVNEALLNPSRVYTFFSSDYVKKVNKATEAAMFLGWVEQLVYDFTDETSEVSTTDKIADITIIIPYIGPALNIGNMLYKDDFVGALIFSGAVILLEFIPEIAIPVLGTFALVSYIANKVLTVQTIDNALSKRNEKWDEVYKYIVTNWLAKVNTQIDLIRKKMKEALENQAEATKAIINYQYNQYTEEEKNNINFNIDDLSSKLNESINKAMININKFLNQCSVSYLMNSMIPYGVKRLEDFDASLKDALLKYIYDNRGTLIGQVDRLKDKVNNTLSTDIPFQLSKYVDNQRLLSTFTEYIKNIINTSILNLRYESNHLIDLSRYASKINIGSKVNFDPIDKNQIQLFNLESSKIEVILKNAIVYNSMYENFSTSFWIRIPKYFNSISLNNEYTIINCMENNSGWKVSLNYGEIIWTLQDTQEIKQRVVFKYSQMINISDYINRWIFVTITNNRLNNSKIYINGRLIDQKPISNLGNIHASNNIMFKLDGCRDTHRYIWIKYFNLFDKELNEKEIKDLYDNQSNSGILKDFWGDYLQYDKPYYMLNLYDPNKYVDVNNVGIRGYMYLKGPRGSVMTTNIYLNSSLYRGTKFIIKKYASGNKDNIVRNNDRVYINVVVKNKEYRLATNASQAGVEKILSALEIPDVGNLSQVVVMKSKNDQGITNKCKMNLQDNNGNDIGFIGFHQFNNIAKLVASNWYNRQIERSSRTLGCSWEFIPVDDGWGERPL
Test: BoNT/A light chain protease inhibitors, biochemical, multiplex microsphere flow cytometry, validation set (AID 588460)
Conditions: at 10 µM, hits give high values

SMILES | inhibition [%]
CCOc1cc2oc(=O)c3c(c2cc1Cl)CCC3 | -0.7
O=C1CCCC(=O)C1=Cc1c[nH]c2ccccc12 | 0.4
CN1CCC(=C2c3ccccc3CC(=O)c3sccc32)CC1 | 0.8
O=C(N/N=C\c1cc([N+](=O)[O-])ccc1N1CCOCC1)c1ccccn1 | -1.3
O=c1[nH]c(=O)n(C2CCCO2)cc1F (stereo not drawn) | -0.7
CC(C)OC(=O)C1C(=O)CC(C)(O)C(C(=O)OC(C)C)C1c1cccc(O)c1 (stereo not drawn) | -0.2
O=C(CN1C(=O)/C(=C/c2cccc(Br)c2)SC1=S)Nc1cccnc1 | -0.3
COC(=O)c1cc(=O)c2ccc(OC)cc2o1 | -0.9
O=C(OCC1OC2OC3(CCCCC3)OC2C2OC3(CCCCC3)OC12)c1ccccc1 (stereo not drawn) | 2.6
CC(C)[C@H](NC(=O)[C@@H]1CSCN1C(=O)OC(C)(C)C)C(=O)NCC1CCC(C(=O)O)CC1 (stereo partly drawn) | -1.5
Fc1ccc(C(c2ccc(F)cc2)N2CCN(C/C=C/c3ccccc3)CC2)cc1 | -1.8
COc1ccc2c(c1)[nH]c1c(=O)n(Cc3ccccn3)cnc12 | -1
COCc1cc(=O)[nH]c(/N=C(\N)Nc2ccc(Oc3ccccc3)cc2)n1 | 0.1
O=C1CCCCCN1Cc1ccccc1 | -1.9
Nc1nc(Cl)nc2c1ncn2[C@@H]1O[C@H](CO)[C@@H](O)[C@H]1O | 0.5
COC(=O)c1cc(OC)c(OC)c(OC)c1[N+](=O)[O-] | 0.1
COCCCC/C(=N\OCCN)c1ccc(C(F)(F)F)cc1 | -0.2
O=C(O)c1ccc(C(=O)C(=O)c2ccccc2)cc1 | 1.8
CC(=O)OCC(=O)[C@H]1CC[C@H]2[C@@H]3CC=C4C[C@@H](O)CC[C@]4(C)[C@H]3CC[C@]12C | -1.3
COc1ccc(CNC(=O)C2CCN(C(=O)[C@@H](CC(C)C)NC(=O)OC(C)(C)C)CC2)cc1 | -0.8

SMILES | inhibition [%]
O=C(CS(=O)(=O)Cc1ccccc1)NCc1ccc2c(c1)OCO2 | 0.1
CC(=O)OC(C)C[N+](C)(C)C (stereo not drawn) | 0.6
O=C1CC[C@@H](CN(Cc2ccccc2)Cc2cn[nH]c2-c2cc3ccccc3o2)N1 | 1.2
Cc1cn([C@H]2C[C@H](N=[N+]=[N-])[C@@H](CO)O2)c(=O)[nH]c1=O | 0.2
S=C(NCCOCCOCCNC(=S)Nc1ccccc1)Nc1ccccc1 | 2
C[N+]12CCC(CC1)C(OC(=O)C(O)(c1ccccc1)c1ccccc1)C2 (stereo not drawn) | 0.1
CCOc1ccc(CC2CCC(=O)NC2=O)cc1 (stereo not drawn) | -0.5
C[C@]12CC[C@@H]3c4cc(O)c(O)cc4CC[C@H]3[C@@H]1CC[C@@H]2O | 1
CCN1CCn2c3c(c4cc(Cl)ccc42)CCCC31 (stereo not drawn) | 1.4
COc1ccc(-c2c3c(=O)n(C)c(=O)n(C)c3cn2C2CCCCC2)cc1 | -1.9
Cc1nonc1CN(C)C(=O)c1ccc(OC2CCN(C(=O)c3cccnc3)CC2)cc1 | 1.2
COCCNC(=O)CSc1ccc(Cl)cc1 | 0.7
NCCc1cnc[nH]1 | -1.5
CC(C)CCC1(CCNC(C)c2cccs2)CCOC(C)(C)C1 (stereo not drawn) | -0.9
COc1ccccc1C(O)c1nccn1C (stereo not drawn) | -0.7
O=C(c1ccc(F)cc1)[C@@H]1[C@@H](C(=O)c2ccccc2)[C@@]2(C(=O)Nc3ccccc32)[C@H]2c3ccccc3C=CN12 | 0.3
CC(C)(C)n1c(=O)[nH]c2c(c1=O)CCC2 | -0.4
COc1ccc(-c2c[n+](CC(=O)OC3CC(C)CCC3C(C)C)c3n2CCC3)cc1 (stereo not drawn) | 0.1
Cc1ccc(P(=O)(CSC(=N)N)c2ccc(C)cc2)cc1 | -0.5
